Data taken from PubChem BioAssay (NCATS).
Inconclusive results are not listed. The source made the active and inactive calls. Unless noted, calls come from the whole dose curve; as a rule, active = well fitted curve in the direction sought with a large enough effect; inconclusive = small, poorly fitted or top-dose-only effect, or another doubt; inactive = no such curve, though single readings can be large; an effect the other way counts as inactive or inconclusive.

Legend:
[1] = P-glycoprotein substrates identified in KB-8-5-11 adenocarcinoma cell line, qHTS therapeutic library screen (AID 1346987); note: nearly all actives have a fitted effect of over 65% in size; note: potency is the fitted concentration of half-maximal effect
How it was run: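 KB-8-5-11: colchicine-selected sub-line of KB-3-1 over-expressing P-gp; assay medium lacked colchicine. 72 h drug exposure at 37 degree C, CellTiter-Glo.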

[2] = system: Zika virus NS2B-NS3 protease (unlinked complex); test: Primary screen GU Rhodamine qHTS for Zika virus inhibitors: Unlinked NS2B-NS3 protease assay (AID 1347159); note: % is set by controls: 0 for no effect and ±100 for the full control effect; nearly all actives have a fitted effect of over 60% in size
How it was run: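 Noncovalent NS2B hydrophilic domain/NS3 protease complex (25 nM final) in 10 mM Tris-HCl pH 8.0, 0.01% Tween 20, preincubated 15 min with compounds (up to 114 microM), then 1.5 microM Rhodamine110 substrate. Fluorescence change over 15 min fitted to 4-parameter Hill.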

[3] = biological target: Calcium and integrin-binding protein 1 (Homo sapiens) (UniProt Q99828); test: Primary qHTS for Identification of Calcium Integrin Binding Protein 1 (CIB1) Competitor (AID 1508620);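 note: GST tagged CIB1 binding a fluorescein labelled alphaIIb integrin peptide tracer; top concentration of the series differs between compounds; % is set by controls: 0 for no effect and ±100 for the full control effect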
Calcium and integrin-binding protein 1 (Homo sapiens), sequence (Q99828 whole entry, looked up): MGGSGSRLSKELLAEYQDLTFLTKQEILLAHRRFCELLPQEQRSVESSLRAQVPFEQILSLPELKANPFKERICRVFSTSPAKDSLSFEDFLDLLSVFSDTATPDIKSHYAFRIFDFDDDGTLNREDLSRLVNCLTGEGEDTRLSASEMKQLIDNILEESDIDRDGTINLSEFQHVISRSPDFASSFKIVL
How it was run: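 Fluorescence polarization competition: GST-tagged CIB1 (1 uM final) preincubated with compound 15 min at room temperature, then FITC-labelled alphaIIb peptide (100 nM final) added. After 15 min at room temperature, polarization read at Ex 480/Em 540.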

[4] = Cytotoxicity counterscreen for inhibitors of SARS-CoV-2 cell entry (AID 1645845; calls by dose curve; note: nearly all actives have a fitted effect of over 50% in size)
How it was run: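 HEK293-ACE2 cells (Expi293F stably expressing human ACE2) seeded overnight, then compound for 1 h plus 48 h at 37C. Viability as ATP content by luminescence; normalized to wells with cells and media-only wells.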

[5] = Primary redox qHTS assay for identification of artifact compounds. (AID 1845223);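 note: 0% = DMSO and 100% = reference compound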
How it was run: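 Amplex Red (25 uM) and HRP (250 mU/mL) in HBSS, with compounds for 15 min, then 250 uM DTT for 30 min, room temperature, dark. Fluorescence 525/598 nm read; normalized to DMSO and 10 uM DA3003; Hill fit.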

KB-3-1 = test: Cytotoxic Profiling of Annotated Libraries Using Quantitative High-Throughput Screening (AID 1296008); details: Five cell lines viability, CellTiter-Glo ATP luminescence, 48-72 h; max response: stronger effect = lower value; note: nearly all actives have a fitted effect of over 60% in size; note: potency is the fitted concentration of half-maximal effect; for max response: % is set by controls: 0 for no effect and ±100 for the full control effect
How it was run: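 Cells exposed to compounds for 48 or 72 hr at 37 degrees Celsius. Viability read as ATP-coupled luminescence with CellTiter-Glo after 10 min at room temperature.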

HACAT = test: qHTS assay to identify novel small-molecules to repurpose for Merkel cell carcinoma treatment (AID 1296009); details: MCC and control cell lines, CellTiter-Glo viability, 72 h; at 44.8 µM (top of the series) unless noted; note: nearly all actives have a fitted effect of over 60% in size
How it was run: (§1)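 Cells were incubated with compound for 72 hr at 37 degree celsius before CellTiter-Glo addition. Luminescence was normalized with no-cell wells as full cytotoxicity and DMSO as baseline.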

CAOV3 = test: Primary qHTS to identify gynecologic anti-cancer compounds using libraries of approved drugs and bioactive compounds (AID 1345084); details: Gynecologic cancer cell panel viability, ATPlite luminescence, 48 h; series mostly up to 57.5 µM; note: nearly all actives have a fitted effect of over 55% in size; note: potency is the fitted concentration of half-maximal effect
How it was run: (§2)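 Measured: luminescence after ATPlite addition (15 min, RT). Exposure: 48 h, 37 C, 5% CO2.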

JEG-3 = test: as above; details: Gynecologic cancer cell panel viability, ATPlite luminescence, 48 h; series mostly up to 57.5 µM
How it was run: as §2

SKOV3 = test: as above; details: Gynecologic cancer cell panel viability, ATPlite luminescence, 48 h; series mostly up to 57.5 µM
How it was run: as §2

[6] = P-glycoprotein substrates identified in KB-3-1 adenocarcinoma cell line, qHTS therapeutic library screen (AID 1346986); note: nearly all actives have a fitted effect of over 60% in size
How it was run: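 Compounds were tested in dose-response against KB-3-1 and KB-8-5-11 cells at 37 degree C for 72 h, and viability was measured by luminescence. AC50 values came from curve fitting with class-based activity calls.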

HeLa = test: Primary qHTS to identify gynecologic anti-cancer compounds using libraries of approved drugs and bioactive compounds (AID 1345084); details: Gynecologic cancer cell panel viability, ATPlite luminescence, 48 h; series mostly up to 57.5 µM; note: nearly all actives have a fitted effect of over 55% in size; note: potency is the fitted concentration of half-maximal effect
How it was run: as §2

CRL-7250 = normal cell line; test: qHTS assay to identify novel small-molecules to repurpose for Merkel cell carcinoma treatment (AID 1296009); details: MCC and control cell lines, CellTiter-Glo viability, 72 h; series mostly up to 92 µM; note: nearly all actives have a fitted effect of over 60% in size
How it was run: as §1

[7] = qHTS Assay for Lipid Storage Modulators (AID 1519; calls by dose curve; for activity change, negative = inhibition: % is set by controls: 0 for no effect and ±100 for the full control effect); details: Drosophila S3 cells, BODIPY lipid droplet/cell ratio, laser cytometry, cells loaded with oleic acid
How it was run: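 Cells seeded at 5,000 per well were treated with compounds over a concentration series and loaded with oleic acid (400 uM, as added). Lipid droplet fluorescence (488 nm excitation, 500-530 nm channel) was read by laser-scanning cytometry and normalized to 20 uM Triacsin C.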

[8] = Primary qHTS to identify inhibitors of SARS-CoV-2 cell entry (AID 1645846; calls by dose curve; note: nearly all actives have a fitted effect of over 45% in size); details: activity change, negative = inhibition: at 57.1 µM (top of the series) unless noted
How it was run: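 HEK293 cells stably expressing human ACE2, pre-treated 1 h with compound, then infected with MLV particles pseudotyped with Wuhan-Hu-1 spike (C-terminal 19-aa truncation). Luciferase luminescence after 48 h at 37 °C, normalised to spike PP and bald PP.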

[9] = biological target: Cytochrome P450 2D6 (Homo sapiens) (UniProt P10635); test: Cytochrome P450 family 2 subfamily D member 6 (CYP2D6) small molecule antagonists: luciferase biochemical (cell-free) qHTS assay (AID 1645840; active = well fitted curve in the direction sought with a large enough effect in the repeat runs; an effect the other way counts as inactive or inconclusive; note: % is set by controls: 0 for no effect and ±100 for the full control effect; nearly all actives have a fitted effect of over 55% in size)
Cytochrome P450 2D6 (Homo sapiens), sequence (P10635 whole entry, looked up): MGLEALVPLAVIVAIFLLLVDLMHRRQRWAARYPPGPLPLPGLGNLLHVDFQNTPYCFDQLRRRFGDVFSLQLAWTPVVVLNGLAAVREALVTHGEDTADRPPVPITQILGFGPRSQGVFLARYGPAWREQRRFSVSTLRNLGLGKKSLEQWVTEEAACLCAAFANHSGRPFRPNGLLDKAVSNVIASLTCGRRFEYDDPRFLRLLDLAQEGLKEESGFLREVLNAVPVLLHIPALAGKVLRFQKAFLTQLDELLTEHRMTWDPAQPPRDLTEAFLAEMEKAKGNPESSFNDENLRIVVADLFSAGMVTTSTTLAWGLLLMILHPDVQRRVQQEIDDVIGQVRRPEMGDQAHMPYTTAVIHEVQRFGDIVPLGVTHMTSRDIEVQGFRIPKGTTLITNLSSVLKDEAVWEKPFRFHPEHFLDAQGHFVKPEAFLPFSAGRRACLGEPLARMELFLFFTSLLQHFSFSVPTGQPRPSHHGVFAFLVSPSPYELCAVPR
How it was run: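 P450-Glo luminescent screen: recombinant CYP2D6 enzyme–proluciferin substrate mix preincubated with compound 10 min at room temperature, then NADPH regeneration added for 1 h at room temperature. Detection reagent added for 20 min; luciferin light read as relative luminescence units.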

[10] = biological target: Cytochrome P450 2C9 (Homo sapiens) (UniProt P11712); test: Cytochrome P450 family 2 subfamily C member 9 (CYP2C9) small molecule antagonists: luciferase biochemical (cell-free) qHTS assay (AID 1645842; active = well fitted curve in the direction sought with a large enough effect in the repeat runs; an effect the other way counts as inactive or inconclusive; note: % is set by controls: 0 for no effect and ±100 for the full control effect; nearly all actives have a fitted effect of over 55% in size)
Cytochrome P450 2C9 (Homo sapiens), sequence (P11712 whole entry, looked up): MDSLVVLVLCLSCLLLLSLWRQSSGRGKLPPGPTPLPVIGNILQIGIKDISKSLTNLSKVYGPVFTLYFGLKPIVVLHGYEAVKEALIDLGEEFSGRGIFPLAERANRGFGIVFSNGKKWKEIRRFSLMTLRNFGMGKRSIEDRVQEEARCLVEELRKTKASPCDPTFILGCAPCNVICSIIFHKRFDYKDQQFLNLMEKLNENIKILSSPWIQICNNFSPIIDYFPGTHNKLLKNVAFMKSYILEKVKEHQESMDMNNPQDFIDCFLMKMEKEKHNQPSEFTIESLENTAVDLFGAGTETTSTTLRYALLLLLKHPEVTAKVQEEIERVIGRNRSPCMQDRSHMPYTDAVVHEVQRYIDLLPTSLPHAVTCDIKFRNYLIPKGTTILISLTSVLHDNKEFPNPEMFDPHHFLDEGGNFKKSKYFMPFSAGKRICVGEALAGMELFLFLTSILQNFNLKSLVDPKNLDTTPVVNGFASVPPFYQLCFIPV
How it was run: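 Luminescence, after 20 min with luciferin detection reagent, reflected CYP2C9 turnover during a 1 h NADPH-driven reaction at 37C. Enzyme-substrate mix contained 0.4% bovine serum albumin and was preincubated with compound 10 min at room temperature.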

CC(=O)O[C@H]1CC[C@H]2[C@@H]3CC[C@H]4CC(=O)C=C(C)[C@]4(C)[C@H]3CC[C@]12C
inactive: Potency [1] | Potency [2] | Potency [3] | Potency [4] | Potency [5] | max response (KB-3-1) 7.22% | outcome (HACAT) | Potency (CAOV3) | Potency (JEG-3) | Potency (SKOV3)

COCC(C(=O)OC1CC2CCC(C1)N2C)c1ccccc1 (centres undefined)
inactive: Potency [6] | Potency [1] | Potency [3] | Potency [5] | outcome (KB-3-1) | outcome (HACAT) | Potency (CAOV3) | Potency (HeLa) | Potency (JEG-3)

O=C1N[C@@H](Cc2ccccc2)CN2CCCC[C@@H]12
inactive: Potency [1] | Potency [2] | Potency [3] | Potency [5] | max response (KB-3-1) 1.17% | outcome (HACAT) | Potency (CAOV3) | Potency (HeLa) | Potency (JEG-3) | Potency (SKOV3)

C#CCO[C@H]1CN2CCC1CC2
inactive: Potency [1] | Potency [3] | Potency [5] | max response (KB-3-1) 2.91% | Potency (CAOV3) | Potency (HeLa) | Potency (JEG-3) | Potency (SKOV3)

COc1ccc2c3c4n(c2c1)[C@@H](C=C(C)C)OOC(C)(C)C[C@@H]4N1C(=O)[C@@H]2CCCN2C(=O)[C@]1(O)[C@H]3OCC=C(C)C
inactive: Potency [1] | Potency [2] | Potency [3] | Potency [5] | max response (KB-3-1) 8.3% | Potency (CRL-7250) | Potency (CAOV3) | Potency (HeLa) | Potency (JEG-3) | Potency (SKOV3)

CO[C@@H]1[C@H](O)[C@@H](O[C@@H]2C[C@H]3CC[C@@H]4C(CC[C@]5(C)[C@@H](C6=CC(=O)OC6)CC[C@]45O)[C@@]3(C)[C@H](O)C2)O[C@H](C)[C@@H]1O (some centres undefined)
inactive: Potency [2] | Potency [3]
active: Potency [1] 252 nM | Potency (KB-3-1) 448 nM | Potency (CAOV3) 631 nM | Potency (HeLa) 199 nM | Potency (JEG-3) 891 nM | Potency (SKOV3) 251 nM

COC1C=CC23c4cc5c(cc4COC2(O)CN(C)C3C1)OCO5 (centres undefined)
inactive: Potency [6] | Potency [1] | Potency [2] | Potency [5] | outcome (KB-3-1) | outcome (HACAT) | Potency (CAOV3) | Potency (JEG-3)

C=CCN1CCC2(C)c3cc(O)ccc3C[C@H]1[C@H]2C
inactive: activity change, negative = inhibition ([7]; at 57.5 µM (top of the series)) -8.46% | Potency [2] | Potency [3] | Potency [5] | max response (KB-3-1) 1.41% | Potency (CAOV3) | Potency (HeLa) | Potency (JEG-3) | Potency (SKOV3)
17%: max response ([7]; measured here: lipid channel max response)
25.8%: max response ([7]; measured here: cell count channel max response)

C=CCN1CC[C@]23c4c5ccc(O)c4O[C@H]2[C@@H](O)CC[C@@]3(O)[C@H]1C5
inactive: Potency [1] | Potency [2] | Potency [3] | Potency [5] | max response (KB-3-1) 3.34% | Potency (CAOV3) | Potency (HeLa) | Potency (JEG-3) | Potency (SKOV3)

CCC(C)/C=C(C)/C=C/C1=CC2=C(Cl)C(=O)C(C)(OC(C)=O)C(=O)C2=CO1 (centres undefined)
inactive: Potency [1] | Potency [3] | max response (KB-3-1) -15.5% | Potency (CAOV3) | Potency (HeLa) | Potency (JEG-3) | Potency (SKOV3)

CCC(C)(O)C1(C(=O)O)COC(=O)C1 (centres undefined)
inactive: Potency [6] | Potency [1] | Potency [3] | Potency [5] | outcome (KB-3-1) | outcome (HACAT) inactive [at 92 µM] | Potency (CAOV3) | Potency (HeLa) | Potency (JEG-3) | Potency (SKOV3)

CC(=O)O[C@H]1CN2CCC1CC2
inactive: Potency [6] | Potency [1] | Potency [3] | Potency [5] | outcome (KB-3-1) | Potency (CAOV3) | Potency (HeLa) | Potency (JEG-3) | Potency (SKOV3)

COc1ccc(CN(C(=O)[C@@H](N)Cc2c(C)cc(C(N)=O)cc2C)[C@@H](C)c2ncc(-c3ccccc3)[nH]2)cc1C(=O)O
-25.7%: activity change, negative = inhibition [8]
inactive: Potency [1] | Potency [2] | Potency [3] | Potency [4] | max response (KB-3-1) 2.03% | Potency (CAOV3) | Potency (HeLa) | Potency (JEG-3) | Potency (SKOV3)

CC1CCCC(O)CC(=O)Cc2cc(O)cc(O)c2C(=O)O1 (centres undefined)
inactive: Potency [1] | Potency [2] | Potency [3] | Potency [5] | max response (KB-3-1) 8.3% | outcome (HACAT) | Potency (CAOV3) | Potency (HeLa) | Potency (JEG-3) | Potency (SKOV3)

CN1C2CCC1CC(OC(=O)N1Cc3ccccc3NC1=O)C2 (centres undefined)
inactive: Potency [1] | Potency [2] | Potency [3] | Potency [9] | Potency [10] | Potency [5] | max response (KB-3-1) -1.51% | Potency (CRL-7250) | Potency (CAOV3) | Potency (HeLa) | Potency (JEG-3)

CC1=CC2(O)/C=C/C(C)(O)C(O)C(O)/C=C/C(=O)OC23C(=O)NC(CC(C)C)C3C1C (centres undefined)
inactive: Potency [6] | Potency [1] | Potency [3] | Potency [5] | outcome (KB-3-1) | outcome (HACAT) inactive [at 17.4 µM] | Potency (HeLa) | Potency (JEG-3) | Potency (SKOV3)
